Results filed as inconclusive are left out. Calls of active or inactive are those of the source. The calls were made as follows, unless noted: active = hit-call score of the fitted dose curve at least 0.9, where 1 is the maximum; inactive = score below 0.9.
Assays:
[1] = molecular target: Peroxisome proliferator-activated receptor gamma (Homo sapiens) (UniProt P37231); assay: OT_PPARg_PPARgSRC1_0480: Odyssey Thera (OT) 8-hour Protein-Complementation Assay for Peroxisome Proliferator-activated Receptor Gamma / SRC-1 Co-activator (AID 2283387; active = hit-call score of the fitted dose curve at least 0.9, where 1 is the maximum)
Chain of Peroxisome proliferator-activated receptor gamma (Homo sapiens) (P37231 whole entry, looked up, the tested form may be a part): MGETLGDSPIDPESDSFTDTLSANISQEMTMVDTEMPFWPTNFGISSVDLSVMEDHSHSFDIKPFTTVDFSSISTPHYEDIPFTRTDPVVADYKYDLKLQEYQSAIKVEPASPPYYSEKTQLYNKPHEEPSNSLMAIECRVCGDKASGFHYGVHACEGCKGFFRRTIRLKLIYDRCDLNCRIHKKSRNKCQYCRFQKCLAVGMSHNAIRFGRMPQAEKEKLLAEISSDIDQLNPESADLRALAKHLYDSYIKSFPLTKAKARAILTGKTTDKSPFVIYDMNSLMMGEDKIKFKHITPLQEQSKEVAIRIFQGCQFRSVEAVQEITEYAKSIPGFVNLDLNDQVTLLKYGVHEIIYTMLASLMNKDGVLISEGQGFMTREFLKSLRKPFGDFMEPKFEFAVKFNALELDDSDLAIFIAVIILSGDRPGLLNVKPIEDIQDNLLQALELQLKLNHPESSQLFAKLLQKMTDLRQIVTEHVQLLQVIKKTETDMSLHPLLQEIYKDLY
Outline: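 Protein-fragment complementation in HEK293T: Venus YFP halves (residues 1-158, 159-239, mutated to IFP1/IFP2) fused to PPARg/SRC-1. 8 h exposure; N/C ratio at 488 nm; DMSO negative control.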

[2] = molecular target: Peroxisome proliferator-activated receptor gamma (Homo sapiens) (UniProt P37231); assay: OT_PPARg_PPARgSRC1_1440: Odyssey Thera (OT) 24-hour Protein-Complementation Assay for Peroxisome Proliferator-activated Receptor Gamma/ SRC-1 Co-activator (AID 2283388; active = hit-call score of the fitted dose curve at least 0.9, where 1 is the maximum)
Outline: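 HEK293T transiently transfected with PPARg/SRC-1 split-Venus YFP fusions 48 h before dosing, then treated 24 h at 37C. Fixed cells imaged; nuclear/cytoplasmic 488 nm fluorescence ratio, gain of signal versus DMSO.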

[3] = read-out: Tumor necrosis factor receptor superfamily member 6 (Homo sapiens) (UniProt P25445); assay: LTEA_HepaRG_FAS: Life Technologies and Expression Analysis (LTEA) Assay for Fas cell surface death receptor (FAS) using HepaRG (AID 2283447); settings: mRNA level, 48 h; actives raise or lower the signal
Outline: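 Differentiated human HepaRG cells, pre-cultured 48 h, were exposed in duplicate for 48 h to 8-point half-log concentrations (top 100 uM, 0.5% DMSO) in serum-free induction medium; FAS mRNA measured by qRT-PCR, normalized to ACTB/GAPDH/POLR2A, bidirectional fit versus DMSO.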

[4] = read-out: Cyclin D2 (CCND2), CCND2 (gene 894); assay: LTEA_HepaRG_CCND2: Life Technologies and Expression Analysis (LTEA) Assay for Cyclin D2 (CCND2) using HepaRG (AID 2283449); settings: mRNA level, 48 h; actives raise or lower the signal;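 also: CCND2 transcript measured by TaqMan qRT-PCR and normalised to three housekeeping genes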
Outline: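 Differentiated human HepaRG cells were exposed for 48 h in serum-free induction medium to eight half-log concentrations topping at 100 uM (0.5% DMSO vehicle). CCND2 mRNA was quantified by TaqMan qRT-PCR, normalised to ACTB, GAPDH and POLR2A, and fitted bidirectionally against DMSO.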

[5] = read-out: Cyclin Dependent Kinase Inhibitor 1A (CDKN1A), CDKN1A (gene 1026); assay: LTEA_HepaRG_CDKN1A: Life Technologies and Expression Analysis (LTEA) Assay for Cyclin Dependent Kinase Inhibitor 1A (CDKN1A) using HepaRG (AID 2283450); settings: mRNA level, 48 h; actives raise or lower the signal
Outline: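 Differentiated HepaRG cells in serum-free induction medium, exposed 48 h in duplicate to eight half-log concentrations up to 100 uM in 0.5% DMSO. mRNA measured by TaqMan qRT-PCR, normalized to ACTB, GAPDH, POLR2A; bidirectional fit versus DMSO.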

[6] = read-out: catalase (CAT), CAT (gene 847); assay: LTEA_HepaRG_CAT: Life Technologies and Expression Analysis (LTEA) Assay for catalase (CAT) using HepaRG (AID 2283452); settings: mRNA level, 48 h; actives raise or lower the signal;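 as to AC50: TaqMan qRT-PCR signal normalized to ACTB GAPDH and POLR2A housekeeping genes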
Outline: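 Differentiated HepaRG cells in serum-free induction medium were dosed 48 h in duplicate, eight half-log concentrations from 100 uM in 0.5% DMSO. Transcript measured by TaqMan qRT-PCR, normalised to ACTB/GAPDH/POLR2A, fitted bidirectionally against DMSO.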

[7] = read-out: flavin-containing dimethylaniline monooxygenases 3 (FMO3), FMO3 (gene 2328); assay: LTEA_HepaRG_FMO3: Life Technologies and Expression Analysis (LTEA) Assay for flavin-containing dimethylaniline monooxygenases 3 (FMO3) using HepaRG (AID 2283453); settings: mRNA level, 48 h; actives raise or lower the signal
Outline: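 Differentiated HepaRG cells in serum-free induction medium, exposed 48 h in duplicate to 8 half-log concentrations up to 100 uM in 0.5% DMSO. FMO3 mRNA by qRT-PCR, normalized to ACTB, GAPDH, POLR2A; bidirectional fit vs DMSO.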

[8] = read-out: Cytochrome P450 (CYP1A1), CYP1A1 (gene 1543); assay: LTEA_HepaRG_CYP1A1: Life Technologies and Expression Analysis (LTEA) Assay for Cytochrome P450 (CYP1A1) using HepaRG (AID 2283454); settings: mRNA level, 48 h; actives raise or lower the signal
Outline: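 Differentiated human HepaRG cells, after 48 h plating, exposed in duplicate for 48 h in serum-free induction medium to 8 half-log concentrations up to 100 uM in 0.5% DMSO. CYP1A1 mRNA by qRT-PCR, normalized to ACTB/GAPDH/POLR2A; bidirectional fit versus DMSO.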

[9] = read-out: CFLAR gene, CFLAR (gene 8837); assay: LTEA_HepaRG_CFLAR: Life Technologies and Expression Analysis (LTEA) Assay for CFLAR gene using HepaRG (AID 2283455); settings: mRNA level, 48 h; actives raise or lower the signal
Outline: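 HepaRG cells were plated for 48 h, switched to serum-free induction medium, then exposed in duplicate for 48 h to 8 concentrations (top 100 uM, half-log steps, 0.5% DMSO). CFLAR mRNA was measured by qRT-PCR, normalized to ACTB, GAPDH and POLR2A.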

[10] = CEETOX_H295R_OHPREG: CeeTox H295R High-throughput Steroidogenesis Assay for OH-Pregnenolone (OHPREG) (AID 2283434); settings: actives raise or lower the signal
Outline: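 Human adrenal H295R cells were prestimulated 48 h with 10 uM forskolin, then exposed 48 h to chemical in 0.1% DMSO. Medium 17alpha-hydroxypregnenolone was quantified by HPLC-MS/MS after MTBE extraction; bidirectional fitting versus DMSO baseline.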

[11] = CEETOX_H295R_OHPROG: CeeTox H295R High-throughput Steroidogenesis Assay for OH-Progesterone (OHPROG) (AID 2283435); settings: actives raise or lower the signal;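 as to AC50: 17alpha-hydroxyprogesterone secreted into medium measured by HPLC-MS/MS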
Outline: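 H295R, 10 uM forskolin prestim 48 h; cmpd in 0.1% DMSO 48 h; medium MTBE-extracted, HPLC-MS/MS for OH-progesterone; 7-pt std curve; bidirectional fit vs DMSO; MTT viability, chemicals diluted until viability >/=70%.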

[12] = CEETOX_H295R_CORTIC: CeeTox H295R High-throughput Steroidogenesis Assay for Corticosterone (CORTIC) (AID 2283437); settings: actives raise or lower the signal;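 also: corticosterone secreted into medium quantified by mass spectrometry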
Outline: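 H295R cells were prestimulated 48 h with 10 uM forskolin, then exposed 48 h to test chemical in 0.1% DMSO. Medium corticosterone was MTBE-extracted and quantified by HPLC-MS/MS; bidirectional fit versus DMSO baseline.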

[13] = CEETOX_H295R_CORTISOL: CeeTox H295R High-throughput Steroidogenesis Assay for Cortisol (AID 2283438); settings: actives raise or lower the signal;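 also: cortisol secreted into medium quantified by LC-MS/MS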
Outline: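 Forskolin 10 uM 48 h prestim → test cmpd in DMSO (0.1% final) 48 h → medium MTBE-extracted → LC-MS/MS cortisol vs 7-pt std curve. Gain/loss of signal fitted vs DMSO. MTT viability in same wells.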

[14] = CEETOX_H295R_DOC: CeeTox H295R High-throughput Steroidogenesis Assay for DOC (AID 2283439); settings: actives raise or lower the signal
Outline: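 Readout: 11-deoxycorticosterone in culture medium by reverse-phase C18 HPLC with ESI+ tandem MS after MTBE extraction. Cells: H295R, forskolin-primed (10 uM, 48 h), chemical-treated 48 h; DMSO 0.1% final. Activity fitted bidirectionally versus DMSO.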

[15] = CEETOX_H295R_ESTRADIOL: CeeTox H295R High-throughput Steroidogenesis Assay for Estradiol (AID 2283440); settings: actives raise or lower the signal;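 also: estradiol secreted into medium quantified by LC-MS/MS after dansyl derivatisation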
Outline: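 H295R cells pre-stimulated 48 h with 10 uM forskolin, then exposed 48 h to chemical in 0.1% DMSO. Medium estradiol quantified by MTBE extraction, dansyl derivatisation and HPLC-MS/MS; bidirectional fit versus DMSO; MTT viability required >/=70%.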

[16] = CEETOX_H295R_ESTRONE: CeeTox H295R High-throughput Steroidogenesis Assay for Estrone (AID 2283441); settings: actives raise or lower the signal;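 also: estrone secreted into medium measured by LC-MS/MS after dansyl derivatization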
Outline: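 H295R cells prestimulated 48 h with 10 uM forskolin, then exposed 48 h to chemicals in 0.1% DMSO final; estrone in medium extracted with MTBE, dansyl-derivatized, quantified by HPLC-MS/MS; bidirectional fitting versus DMSO, viability by MTT.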

[17] = CEETOX_H295R_PROG: CeeTox H295R High-throughput Steroidogenesis Assay for Progesterone (PROG) (AID 2283442); settings: actives raise or lower the signal;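 as to AC50: human H295R adrenal cells primed with 10 µM forskolin before dosing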
Outline: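 H295R adrenal cells prestimulated 48 h with 10 uM forskolin, then exposed 48 h to test chemical in 0.1% DMSO. Progesterone in medium quantified by HPLC-MS/MS after MTBE extraction; viability checked by MTT in same wells.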

[18] = molecular target: Retinoic acid receptor RXR-alpha (Homo sapiens) (UniProt P19793); assay: OT_NURR1_NURR1RXRa_1440: Odyssey Thera (OT) 24-hour HEK293T Protein Complementation Assay for Nurr1/retinoid X receptor (RXR) (AID 2283386; active = hit-call score of the fitted dose curve at least 0.9, where 1 is the maximum)
Chain of Retinoic acid receptor RXR-alpha (Homo sapiens) (P19793 whole entry, looked up, the tested form may be a part): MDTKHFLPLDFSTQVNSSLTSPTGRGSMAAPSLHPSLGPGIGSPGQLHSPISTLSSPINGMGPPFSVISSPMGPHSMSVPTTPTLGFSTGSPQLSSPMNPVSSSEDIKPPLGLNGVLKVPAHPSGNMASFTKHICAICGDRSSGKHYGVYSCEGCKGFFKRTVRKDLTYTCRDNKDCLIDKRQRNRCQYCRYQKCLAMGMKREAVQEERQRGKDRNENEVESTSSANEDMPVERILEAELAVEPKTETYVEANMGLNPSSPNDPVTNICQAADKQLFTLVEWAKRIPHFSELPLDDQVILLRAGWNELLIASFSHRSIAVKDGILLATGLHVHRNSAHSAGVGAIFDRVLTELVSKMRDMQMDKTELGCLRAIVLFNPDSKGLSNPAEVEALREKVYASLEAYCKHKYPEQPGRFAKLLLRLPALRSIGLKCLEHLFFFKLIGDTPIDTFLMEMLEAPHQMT
Outline: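 Interaction of Nurr1 with RXRα brings fused reporter fragments together in human HEK293T cells, restoring a functional reporter. Fluorescence intensity is measured 24 h after chemical treatment, and values are analysed in the positive direction against DMSO.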

[19] = CEETOX_H295R_ANDR: CeeTox H295R High-throughput Steroidogenesis Assay for Androstenedione (ANDR) (AID 2283436); settings: actives raise or lower the signal
Outline: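 H295R human adrenal cells (passages ≤10) were exposed to test chemicals for 48 h; androstenedione in medium was MTBE-extracted and quantified by HPLC-MS/MS against a 7-point standard curve. Bidirectional fitting used DMSO as baseline.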

Measured: AC50

CCC(C)(C)c1ccc(O)c(C(C)(C)CC)c1
active: [8] 74 µM
inactive: [1] | [2] | [3] | [4] | [5] | [6] | [7] | [9]

Cl/C=C\C[N+]12CN3CN(CN(C3)C1)C2
inactive: [1] | [2]

CCOP(=S)(OCC)SCCS(=O)(=O)CC
active: [11] 14.9 µM | [17] 19.2 µM
inactive: [10] | [12] | [13] | [14] | [15] | [16]

CCCCCCCCC(=O)NCc1ccc(O)c(OC)c1
inactive: [10] | [11] | [12] | [13] | [14] | [15] | [16] | [17]

O=S(=O)(c1ccc(Cl)cc1)c1ccc(Cl)cc1
inactive: [18] | [1] | [2]

C[C@@H]1C[C@@H]([C@H](O)CC2CC(=O)NC(=O)C2)C(=O)[C@@H](C)C1
inactive: [1] | [2] | [10] | [11] | [17] | [3] | [4]
active: [5] 13.2 µM | [6] 12.4 µM | [7] 25.9 µM | [9] 13.4 µM

CNC
inactive: [18] | [1] | [2]

O=c1[nH]c(=O)[nH]c(=O)[nH]1
inactive: [18] | [1] | [2] | [3] | [4] | [5] | [6] | [7] | [8] | [9]

CC1(C)Cc2cccc(O)c2O1
inactive: [1] | [2]

CN(CCCC(=O)c1cccnc1)N=O
inactive: [10] | [11] | [19] | [12] | [13] | [14] | [17]

N#CN=C(N)N
inactive: [18] | [1] | [2]
